From PubChem BioAssay (NCATS)
Inconclusive results are not listed. Active and inactive are the calls of the source. Calls come from the whole dose curve; as a rule, active = well fitted curve in the direction sought with a large enough effect; inconclusive = small, poorly fitted or top-dose-only effect, or another doubt; inactive = no such curve, though single readings can be large; an effect the other way counts as inactive or inconclusive. Where a SMILES comes first, the peptide text is derived from it.

Legend:
NIH3T3 = experiment: qHTS assay to identify novel small-molecules to repurpose for Merkel cell carcinoma treatment (AID 1296009); conditions: MCC and control cell lines, CellTiter-Glo viability, 72 h; at 44.8 µM (top of the series) unless noted; note: nearly all actives have a fitted effect of over 60% in size
Outline: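 Cell viability measured by CellTiter-Glo following 72 hr compound treatment at 37 degree celsius, with NPC and MIPE libraries tested in 8- and 11-point concentration series.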

C33A = experiment: Primary qHTS to identify gynecologic anti-cancer compounds using libraries of approved drugs and bioactive compounds (AID 1345084); conditions: Gynecologic cancer cell panel viability, ATPlite luminescence, 48 h; series mostly up to 57.5 µM; note: % is set by controls: 0 for no effect and ±100 for the full control effect; nearly all actives have a fitted effect of over 55% in size
Outline: (§1)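 Cells, 1,000 per well, plated 16 h, then exposed 48 h at 37 C to compounds. Viability by ATPlite luminescence after 15 min at room temperature.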

CAOV3 = experiment: as above; conditions: Gynecologic cancer cell panel viability, ATPlite luminescence, 48 h; series mostly up to 57.5 µM
Outline: as §1

CASKI = experiment: as above; conditions: Gynecologic cancer cell panel viability, ATPlite luminescence, 48 h; series mostly up to 57.5 µM
Outline: as §1

CC1=CC2(O)/C=C/C(C)(O)CC(O)/C=C/C(=O)OC23C(=O)NC(CC(C)C)C3C1C (stereo not given)
inactive: outcome (NIH3T3) inactive [at 17.4 µM] | Potency (C33A) | Potency (CAOV3) | Potency (CASKI)

CO[C@@H](Cc1ccc(OCCc2nc(-c3ccccc3)oc2C)c2ccsc12)C(=O)O
inactive: outcome (NIH3T3) | Potency (C33A) | Potency (CAOV3) | Potency (CASKI)

C=CCc1ccc(O[C@@H]2O[C@H](CO[C@@H]3O[C@H](CO)[C@@H](O)[C@H](O)[C@H]3O)[C@@H](O)[C@H](O)[C@H]2O)c(O)c1
inactive: outcome (NIH3T3) inactive [at 17.4 µM] | Potency (C33A) | Potency (CAOV3) | Potency (CASKI)

C/C(=C\CCC(C(=O)O)C1CCC2(C)C3=C(CCC12C)C1(C)CCC(=O)C(C)(C)C1CC3)C(=O)O (stereo not given)
inactive: outcome (NIH3T3) inactive [at 17.4 µM] | Potency (C33A) | Potency (CAOV3) | Potency (CASKI)

O=c1ccn([C@@H]2O[C@H](CO)[C@@H](O)[C@H]2O)c(=O)[nH]1
inactive: outcome (NIH3T3) | Potency (C33A) | Potency (CAOV3) | Potency (CASKI)

CC1CCC2(C(=O)OC3OC(COC4OC(CO)C(O)C(O)C4O)C(O)C(O)C3O)CCC3(C)C(=CCC4C5(C)CCC(O)C(C)(C(=O)O)C5CCC43C)C2C1(C)O (stereo not given)
inactive: outcome (NIH3T3) inactive [at 9.27 µM] | activity change, negative = cytotoxicity (C33A) -3.16% [at 11.6 µM] | activity change, negative = cytotoxicity (CAOV3) 16.9% [at 11.6 µM] | activity change, negative = cytotoxicity (CASKI) 8.05% [at 11.6 µM]

C=CC1C(O[C@@H]2O[C@H](CO)[C@@H](O)[C@H](O)[C@H]2O)OC=C(C(=O)OC)C1Cc1nccc2c1[nH]c1ccccc12 (stereo not given in full)
inactive: outcome (NIH3T3) inactive [at 17.4 µM] | Potency (C33A) | Potency (CAOV3) | Potency (CASKI)

C[C@@H]1C[C@H](O)/C=C/[C@H](O)[C@@H](O)CC(=O)O1
inactive: outcome (NIH3T3) | Potency (C33A) | Potency (CAOV3) | Potency (CASKI)

COc1cc2c(cc1O)C1(Cc3ccc4c(c3C1=O)OCO4)N(C)CC2 (stereo not given)
inactive: outcome (NIH3T3) | Potency (C33A) | Potency (CAOV3) | Potency (CASKI)

C/C1=C\C[C@H](O[C@@H]2O[C@H](CO)[C@@H](O)[C@H](O)[C@H]2O)/C(C)=C/[C@H]2OC(=O)[C@H](C)[C@@H]2CC1
inactive: outcome (NIH3T3) inactive [at 17.4 µM] | Potency (C33A) | Potency (CAOV3) | Potency (CASKI)

O=C(/C=C/c1ccccc1)OCC1=CC[C@@H]2C(C(=O)O)=CO[C@@H](O[C@@H]3O[C@H](CO)[C@@H](O)[C@H](O)[C@H]3O)[C@H]12
inactive: outcome (NIH3T3) inactive [at 17.4 µM] | Potency (C33A) | Potency (CAOV3) | Potency (CASKI)

C[C@@H](O)[C@H](N)C(=O)N1CCC[C@H]1C(=O)N1CCC[C@H]1C(=O)N[C@H](C(N)=O)[C@@H](C)O (H-TPPT-NH2)
inactive: outcome (NIH3T3) inactive [at 9.27 µM] | activity change, negative = cytotoxicity (C33A) 10.5% [at 11.6 µM] | activity change, negative = cytotoxicity (CAOV3) 3.79% [at 11.6 µM] | activity change, negative = cytotoxicity (CASKI) 7.08% [at 11.6 µM]

C[C@@H]1CC[C@]2(C(=O)O[C@@H]3O[C@H](CO)[C@@H](O)[C@H](O)[C@H]3O)CC[C@]3(C)C(=CCC4[C@@]5(C)C[C@@H](O)[C@H](O)C(C)(C)C5CC[C@]43C)C2[C@]1(C)O (stereo not given in full)
inactive: outcome (NIH3T3) inactive [at 17.4 µM] | Potency (C33A) | Potency (CAOV3) | Potency (CASKI)

CC1(C)C(=O)C(C)(C)c2cc(C(=O)Nc3ccc(C(=O)O)cc3)ccc21
inactive: outcome (NIH3T3) | Potency (C33A) | Potency (CAOV3) | Potency (CASKI)

CCNC(=O)CCC/C=C\C[C@@H]1[C@@H](/C=C/C(O)CCc2ccccc2)[C@@H](O)C[C@@H]1O (stereo not given in full)
inactive: outcome (NIH3T3) | Potency (C33A) | Potency (CAOV3) | Potency (CASKI)

Cc1nn(C)c2c1C(c1ccc(C(F)(F)F)cc1)C(C#N)=C(N)O2 (stereo not given)
inactive: outcome (NIH3T3) | Potency (C33A) | Potency (CAOV3) | Potency (CASKI)

CC(C)(O)c1ccc2c(c1)C(O)CC1C(C)(C(=O)O)CCCC21C (stereo not given)
inactive: outcome (NIH3T3) | Potency (C33A) | Potency (CAOV3) | Potency (CASKI)

CNC(=O)c1ccc2cc([C@@]3(O)CCn4cncc43)ccc2c1
inactive: outcome (NIH3T3) | Potency (C33A) | Potency (CAOV3) | Potency (CASKI)

CC(=O)c1c(C)cc(O)cc1O[C@@H]1O[C@H](CO)[C@@H](O)[C@H](O)[C@H]1O
inactive: outcome (NIH3T3) | Potency (C33A) | Potency (CAOV3) | Potency (CASKI)

CC(C)(OC1OC(CO)C(O)C(O)C1O)C1CCC(O)(CO)C2CC(O)C(C)(O)C2C1 (stereo not given)
inactive: outcome (NIH3T3) inactive [at 17.4 µM] | Potency (C33A) | Potency (CAOV3) | Potency (CASKI)

O=C(/C=C/c1ccc(O)cc1)OCC1=C[C@@H](O)[C@@H]2C=CO[C@@H](O[C@@H]3O[C@H](CO)[C@@H](O)[C@H](O)[C@H]3O)[C@H]12
inactive: outcome (NIH3T3) inactive [at 17.4 µM] | Potency (C33A) | Potency (CAOV3) | Potency (CASKI)

C[C@@H]1O[C@@H](O[C@H]2[C@H](OC(=O)[C@]34CCC(C)(C)C[C@H]3C3=CCC5[C@@]6(C)CC[C@H](O[C@@H]7O[C@H](CO[C@@H]8OC[C@H](O)[C@H](O)[C@H]8O)[C@@H](O)[C@H](O)[C@H]7O)C(C)(C)C6CC[C@@]5(C)[C@]3(C)C[C@H]4O)OC[C@@H](O)[C@@H]2O)[C@H](O)[C@H](O)[C@H]1O[C@@H]1OC[C@H](O)[C@H](O[C@@H]2OC[C@@H](O)[C@H](O)[C@H]2O)[C@H]1O (stereo not given in full)
inactive: outcome (NIH3T3) inactive [at 9.27 µM] | activity change, negative = cytotoxicity (C33A) 2.46% [at 6.55 µM] | activity change, negative = cytotoxicity (CAOV3) -15.5% [at 6.55 µM] | activity change, negative = cytotoxicity (CASKI) -13.2% [at 6.55 µM]

COC1CC(OC2CCC3(C)C(=CCC4C3CCC3(C)C(C(C)O)CCC43O)C2)OC(C)C1OC1OC(C)C(OC2OC(COC3OC(COC4OC(CO)C(O)C(O)C4O)C(O)C(O)C3O)C(O)C(O)C2O)C(OC)C1O (stereo not given)
inactive: outcome (NIH3T3) inactive [at 9.27 µM] | activity change, negative = cytotoxicity (C33A) 3.94% [at 11.6 µM] | activity change, negative = cytotoxicity (CAOV3) 2.24% [at 11.6 µM] | activity change, negative = cytotoxicity (CASKI) 16.9% [at 11.6 µM]

CC1(C)CCCC2(C)C(CO)C3CCC2C31 (stereo not given)
inactive: outcome (NIH3T3) | Potency (C33A) | Potency (CAOV3) | Potency (CASKI)

COc1cc(/C=C/C(=O)O[C@H]2[C@H](O)[C@@H](CO)O[C@@]2(CO)O[C@H]2O[C@H](COC(=O)c3ccc(O)cc3)[C@@H](O)[C@H](O)[C@H]2O)cc(OC)c1OC
inactive: outcome (NIH3T3) inactive [at 17.4 µM] | Potency (C33A) | Potency (CAOV3) | Potency (CASKI)
